In the library only some 2.4% were active in any assay of this set; here they are far more common.
D2 antagonist = D2 dopamine receptor (human) antagonism; AID 485344; inhibition, % at 10 µM; P14416; 340,000 tested, 2% active; HEK293 TREx D2 cells, calcium flux, dopamine EC80; in the data active = inhibition above about 30%; inactive = below that, where a call was filed; note: 0% is about no effect
Target sequence (P14416 whole entry, looked up): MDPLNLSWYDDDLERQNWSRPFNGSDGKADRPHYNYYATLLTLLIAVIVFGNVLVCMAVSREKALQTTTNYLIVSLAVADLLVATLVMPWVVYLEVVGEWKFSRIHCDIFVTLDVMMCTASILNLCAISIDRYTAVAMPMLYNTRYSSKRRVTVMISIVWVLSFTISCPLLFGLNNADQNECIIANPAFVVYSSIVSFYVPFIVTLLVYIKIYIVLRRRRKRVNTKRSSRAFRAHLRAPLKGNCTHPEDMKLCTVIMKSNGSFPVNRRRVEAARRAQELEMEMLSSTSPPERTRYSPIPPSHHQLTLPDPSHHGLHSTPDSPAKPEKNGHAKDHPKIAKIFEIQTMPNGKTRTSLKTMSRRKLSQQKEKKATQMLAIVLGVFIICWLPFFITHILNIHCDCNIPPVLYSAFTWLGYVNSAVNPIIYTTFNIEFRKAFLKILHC
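Tetracycline-induced HEK293 TREx cells expressing D2 receptor forced-coupled to calcium signalling, loaded with no-wash calcium dye. Compounds added and calcium flux read 180 s, then dopamine added at EC80 and read a further 180 s.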
D2 ag-1 = D2 dopamine receptor (human) agonism; P14416; HEK293 T-REx D2 cells, calcium flux agonist mode; 340,000 tested, 0.53% active; activation, % at 2 µM;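 active = activation over 3 SD above normal in the single-dose calcium agonist read, cut at about 30% in these data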; note: 0% is about no effect
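Tetracycline-induced HEK293 Trex cells with D2 receptor force-coupled to calcium signaling, plated overnight at 30 C and loaded with no-wash calcium dye. Calcium flux read kinetically for 180 s after compound addition; responses flag agonists.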
D2 PAM-1 = potentiates the human D2 dopamine receptor allosterically. P14416. DiscoveRx D2 beta-arrestin cells, luminescence, 90 min; 100% = 57 uM dopamine signal. potentiation, % (test concentration not listed). 360,000 tested, 0.23% active. AID 624464; in the data active = potentiation above about 50%; inconclusive = mostly about 30% to 49%
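PathHunter beta-arrestin assay in DiscoveRx D2 cells. Compounds were added with an EC20 of dopamine (50 nM final) for 90 min at 37 deg C. Luminescence was read 1 h after detection reagent, with 57 uM dopamine as the EC100 control.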
D2 PAM-2 = D2 dopamine receptor (human) potentiation; P14416; 340,000 tested, 0.34% active; potentiation, % at 10 µM; AID 485347; HEK293 T-REx D2, calcium flux, EC20 dopamine potentiation;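 active = potentiation over 3 SD above the plate norm, cut at about 30% in these data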; note: 0% is about no effect
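Calcium flux readout, no-wash dye, 1 read/s. Inducible HEK293 Trex D2 line, overnight 30 C. Compound alone 180 s (agonist flags), then EC20 dopamine, another 180 s to score potentiation.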
D2 ag-2 = human D2 receptor agonism in beta-arrestin assay; DiscoveRx PathHunter D2 beta-arrestin, luminescence, 90 min; 100% = 57 uM dopamine signal; activation, % (no concentration beside the values); P14416; 360,000 tested, 0.084% active; in the data active = activation above about 40%; inconclusive = between about 15% and that limit
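Agonist mode: compounds alone added to overnight-plated D2 PathHunter cells for 90 min at 37 C, with 57 uM final dopamine (EC100) defining full response. Beta-arrestin recruitment detected by chemiluminescent reagent, read after 1 h at ambient temperature.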
* hit, by the source's call; ? = inconclusive; . = no result given.

SMILES | D2 antagonist | D2 ag-1 | D2 PAM-1 | D2 PAM-2 | D2 ag-2
COc1ccc(NC(=O)Cc2c(C(=O)O)n(C)c3ccccc23)cc1OC | 2 | 0 | -1 | 32* | -5
O=C(Nc1ccn(CCCN2CCN(c3ncccn3)CC2)c(=O)n1)OCc1ccccc1 | . | . | . | . | 6
COC(=O)c1cc2sccc2n1CC(=O)Nc1ccc(C)cc1C | . | 0 | . | -1 | .
CC1CC(C)CN(CCCNC(=O)c2ccc3c(c2)NC(=O)CS3)C1 (centres undefined) | 48* | 0 | -30 | -8 | -1
CCn1c(Cc2ccccc2)nnc1SCC(=O)Nc1ccc(N2CCOCC2)c(Cl)c1 | 39* | 0 | -4 | 13 | -1
C=CCn1c(SCC(=O)Nc2ccc(O)cc2)nc2sc(CC)cc2c1=O | 31* | -1 | -2 | 3 | 2
COc1ccc(OC)c(CCNc2nc3cc(OC)c(OC)cc3c3nc(-c4cccnc4)nn23)c1 | . | 0 | . | 2 | .
O=C(NC1CCN(Cc2ccccc2)CC1)C12CC3CC(CC(C3)C1)C2 | 32* | 1 | -16 | -29 | -2
CN1CCN(c2nc(C#N)cc(-c3ccccc3)n2)CC1 | 22 | 0 | -38 | 5 | -2
CCCS(=O)(=O)c1c(S(=O)(=O)CCC)c2cc(CC)ccn2c1C(=O)c1ccc(Cl)cc1 | . | 2 | . | 14 | .
CN(C)S(=O)(=O)c1ccc(Cl)c(NC(=O)CN2CCCCCC2)c1 | 34* | -3 | -22 | -30 | -3
CN(C)NC(=S)Nc1cccc(Cl)c1 | 45* | 1 | -2 | 2 | 3
Cc1ccc2[nH]c3c(c2c1)CN(C(=O)CN1CC(C)OC(C)C1)CC3 (centres undefined) | 5 | 2 | 15 | -4 | 0
O=C(NCCN1CCN(c2ccccc2F)CC1)C1CCCN(S(=O)(=O)c2cnc[nH]2)C1 (centres undefined) | 20 | -1 | 67* | 12 | 15
CCSc1oc(-c2ccco2)nc1S(=O)(=O)c1ccc(C)cc1 | -2 | -1 | -8 | 34* | -4
CC(C)NS(=O)(=O)c1ccc(OCC(=O)N2CCc3ccccc3C2)cc1 | 30* | -1 | -4 | 5 | 2
Cc1c(C)n(C(=O)CN2CCC(C(N)=O)CC2)c2ccccc12 | 36* | 0 | -8 | -6 | -2
CS(=O)(=O)c1nc(S(=O)(=O)c2ccc(Cl)cc2)c(NCc2ccccn2)s1 | 1 | -1 | 0 | 30* | -6
CC1C(=O)N(Cc2cn(Cc3ccco3)nn2)CCS(=O)(=O)N1Cc1ccc(-c2ccc(Cl)c(Cl)c2)cc1 (centres undefined) | . | . | 2 | . | -7
Cc1ccc(CSCC(=O)NCc2cccnc2)cc1 | -1 | -1 | -3 | -3 | 0
CCOC(=O)N1CCN(C(=O)COC(=O)COc2c(C)cc(C)cc2C)CC1 | . | . | -5 | . | -5
COc1ccccc1NS(=O)(=O)c1cccc(C(=O)NCC(c2ccccc2OC)N2CCCC2)c1 (centres undefined) | 11 | 0 | -43 | -10 | -4
CCc1ccc(NS(=O)(=O)c2ccc(-c3cc(C)no3)cc2)cc1 | . | 1 | . | 1 | .
CN(C(=O)c1cc(-c2ccccc2O)on1)c1ccccc1 | . | -1 | . | 10 | .
O=C(c1cccnc1)N1CCN(Cc2cccc(F)c2)CC1 | 13 | 1 | -7 | 6 | 2
SMILES | D2 antagonist | D2 ag-1 | D2 PAM-1 | D2 PAM-2 | D2 ag-2
O=C(CN1CCN(c2ccc(O)cc2)CC1)Nc1ccc(S(=O)(=O)N2CCCC2)cc1 | . | . | 28 | . | 49*
C=CCNC(=O)Nc1cc(Cl)ccc1OC | 38* | 1 | -9 | -13 | -4
CCOc1ccc2c(c1)c(=O)c(S(=O)(=O)c1ccccc1)cn2CC(=O)Nc1ccccc1OC | . | 1 | . | -26 | .
CCOC(=O)c1c(C)n(-c2ccc(C)cc2)c2ccc(O)c(CN(C)C)c12 | 40* | 0 | -8 | -10 | 4
COC(=O)c1c(C)[nH]c(C(=O)OC(C)C(=O)NC2CCCCC2C)c1C (centres undefined) | . | . | -2 | . | -3
CCN(CC)S(=O)(=O)c1ccc(NC2CCN(Cc3ccccc3)CC2)nc1 | 36* | 0 | -7 | 17 | -1
COc1ccc(-n2c(=O)c3c4c(sc3n(Cc3ccc(F)cc3)c2=O)CCCC4)c(OC)c1 | . | 0 | . | 9 | .
COc1ccccc1C/C(N)=N/OC(=O)c1cccs1 | 3 | 0 | 53* | -4 | ?
CCN(c1ccc(F)cc1)S(=O)(=O)c1cccc2nsnc12 | -17 | 0 | -2 | -12 | -1
Cc1noc(Cn2c(=O)c3cc4c(cc3n(CC(=O)Nc3cccc(Cl)c3)c2=O)OCO4)n1 | . | 1 | . | -4 | .
COc1ccc(S(=O)(=O)NC(=O)C2(C)CCN2C(=O)C2CCCCC2)cc1OC (centres undefined) | . | . | -2 | . | -1
CC1CCC(NC(=O)CSc2nncs2)CC1 (centres undefined) | 4 | 0 | 3 | -3 | -2
COc1cccc(-c2ccc3c(c2)O[C@H](CN(C)C(=O)c2ccccc2F)[C@H](C)CN([C@H](C)CO)S3(=O)=O)c1 | . | . | 5 | . | 5
COc1ccc(-n2nc([N+](=O)[O-])c(=NCCc3cccc(C)c3)n2O)cc1 | 6 | 0 | 65* | -5 | 8
Cc1cc(O)c2c(c1)C(=O)c1cc(O)cc(O)c1C2=O | . | . | -4 | . | -5
CCn1cc(S(=O)(=O)CC(=O)Nc2ccc3c(c2)OCCO3)c2ccccc21 | 11 | -1 | 53* | 7 | 12
CCN1CCN(CCOCCOc2ccccc2-c2ccccc2)CC1 | 60* | -1 | . | -19 | .
O=C(c1ccc([N+](=O)[O-])cc1)N1CCN(c2cccc3[nH]ccc23)CC1 | -1 | 15 | -15 | -9 | -2
O=C(COC(=O)CC1CC2CCC1C2)Nc1cc([N+](=O)[O-])ccc1F (centres undefined) | -14 | 0 | 1 | 32* | 2
COc1ccc2[nH]c3c(=O)n4c(nc3c2c1)SCC4 | 11 | 1 | 13 | -4 | 5
Cc1cc(C)c2c(n1)nn1c(NCCCN(C)C)cc(C)nc21 | -9 | -1 | 8 | 34* | -2
O=C(c1cccs1)N1CCN(c2ncccn2)CC1 | 15 | 0 | 2 | -10 | -2
Nc1ccc2nc3c(=O)n(C4CCCCC4)c(=O)[nH]c3nc2c1 | . | . | 17 | -7 | 3
CCOc1ccc(OCCCCN2CCCC2)cc1 | -3 | 0 | -21 | -9 | -4
COc1ccc(S(=O)(=O)Nc2ccc3c(c2)n(C)c(=O)n3C)cc1F | -3 | -1 | -4 | 0 | 4
CCOC(=O)N1CCC(NC(=O)C2CCN(S(=O)(=O)c3cccc4cccnc34)CC2)CC1 | 51* | -1 | -5 | -13 | -1
